Screening data: PubChem BioAssay, several laboratories
SSB-PriA inh – K. pneumoniae PriA-SSBct interaction inhibition. hit rate 0.6% among 430,000. AlphaScreen SSBct-PriA binding, biotinylated peptide. inhibition, % at 33 µM; in the data active = inhibition mostly above about 37%, no sharp cut-off; inactive = mostly below about 20%;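 note: plate controls were negative control peptide for no effect and reference peptide for full effect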
TcdB GH inh – inhibitors of Clostridioides difficile toxin B glycohydrolase. P18177. TcdB glycohydrolase enzymatic assay, plate reader. inhibition, % at 9.99 µM. hit rate 0.24% among 350,000; in the data active = inhibition above about 10%
PrP 5UTR inh – inhibition of PrP 5' UTR reporter expression | hit rate 0.35% among 340,000 | cell-based PrP 5' UTR mRNA reporter, plate reader | inhibition, % (test concentration not listed) | AID 488862; in the data active = inhibition above about 52%; note: 0 = median of the neutral control wells
FadD28 FP inh – M. tuberculosis FadD28 bisubstrate binding inhibition | FadD28 bisubstrate probe binding, fluorescence polarization | inhibition, % at 12.5 µM | hit rate 0.22% among 360,000; in the data active = inhibition above about 8.5%, passing the limit was not always enough; inconclusive = no clear call, values can overlap the other calls
BioA inh – inhibitors of Mycobacterium tuberculosis BioA enzyme; inhibition, % at 9.99 µM; purified M. tuberculosis BioA enzyme, plate reader; AID 602481; hit rate 0.096% among 360,000; in the data active = inhibition above about 40%; inconclusive = no clear call, values can overlap the other calls
Mtb hypoxia rep – reduces hypoxia-regulated biosensor signal in M. tuberculosis. M. tuberculosis hypoxia-regulated fluorescent reporter, fluorescence. fluorescence inhibition, % (no concentration beside the values). hit rate 0.1% among 300,000. AID 1159583; in the data active = fluorescence inhibition mostly above about 23%, no sharp cut-off; inactive = mostly below about 17%
PrP UTR cherry – prion 5' UTR mRNA inhibition, cherry-pick retest; shares compounds with PrP 5UTR inh; cell-based prion protein 5' UTR reporter, plate reader; inhibition, % at 2.5 µM; hit rate 48% among 1,100; AID 504592; in the data active = inhibition above about 54%; inconclusive = no clear call, values can overlap the other calls
Numbers without * were called inactive; i = inactive; ? = inconclusive; · = no result shown; ! = not confirmed by another sample. The list is not random: actives were taken first. Their share in the collection is about 1%.

SMILES | SSB-PriA inh | TcdB GH inh | PrP 5UTR inh | FadD28 FP inh | BioA inh | Mtb hypoxia rep | others
CCCCc1ccc(C2C3=C(CC(C)(C)CC3=O)NC3=C2C(=O)c2ccccc23)cc1 (stereo unspecified) | 22.4 | 0.6 | -9.4 | -2.6 | 1.4 | -2.5
CCC(C(=O)O)N1C(=O)/C(=C\c2ccc(-c3ccccc3C(F)(F)F)o2)SC1=S (stereo unspecified) | 41.0 | · | · | · | · | ·
CCOC(=O)c1ccc(-n2c(C)cc(C(=O)CSc3nnc4ccccn34)c2C)cc1 | 7.0 | · | · | · | · | ·
COc1ccccc1Sc1nc(-c2ccccn2)ncc1OC | 23.4 | 4.7 | -4.5 | -2.0 | · | 0.9
CCOCCCNC(=O)c1c(C)c(C(=O)OCC)n(C)c1C | -16.6 | · | -17.1 | -4.8 | · | 7.9
COCCCNC(=O)CSc1nc2c(sc(=S)n2-c2cc(Cl)ccc2OC)c(=O)[nH]1 | -5.2 | -0.2 | 3.1 | -12.0 | -0.1 | 12.1
CCN(CC)c1nc(Oc2ccc(C(=O)OC)cc2)nc(N2CCOCC2)n1 | 0.2 | 1.0 | 81.9* | -2.6 | · | 2.4 | PrP UTR cherry=-26.2
C/C(=N\Nc1ccc(Cl)c(C(=O)O)c1)c1ccccn1 | · | -2.6 | -15.4 | -0.6 | · | ·
Cc1cc(NC(=O)c2ccccc2C(F)(F)F)n(-c2nc3c(cnn3-c3ccccc3)c(=O)[nH]2)n1 | 24.0 | · | · | · | · | ·
CCC(O)=C1C(=O)CC(C)(C)CC1=Nc1ccccc1C | -5.7 | · | · | · | · | ·
COc1ccccc1-c1nnc(SCC(=O)NC2CCCCC2)o1 | -3.0 | 1.4 | 75.5* | 0.4 | -0.5 | · | PrP UTR cherry=-3.7
CC1CCCCN1CCCNC(=O)c1cc(Br)c(Br)[nH]1 (stereo unspecified) | 2.9 | · | 81.6* | -2.6 | · | 16.7 | PrP UTR cherry=6.1
CCCOc1ccc(F)cc1-c1cc(C(=O)Nc2ccc(OC)nc2)[nH]n1 | · | · | · | -1.5 | -1.1 | ·
O=C(NC1CN2CCC1CC2)c1ccc(-c2ccc([N+](=O)[O-])cc2)o1 (stereo unspecified) | -5.2 | · | -14.1 | -1.0 | · | 1.2
O=C(c1ccccn1)N1CC2(C1)[C@H](c1ccccc1)[C@@H](CO)N2Cc1ccc(Cl)cc1 | · | -2.2 | · | · | · | ·
CCCc1ccc(C(=O)O/N=C(\N)c2ccccn2)cc1 | i | 1.4 | 87.9* | -3.0 | -0.7 | · | PrP UTR cherry=76.7*
CCN1C(=O)[C@H]2[C@H]3CN=C(SCC4CC4)N3[C@@](Cc3ccccc3)(C(=O)OC)[C@H]2C1=O | 15.5 | 1.9 | 64.4* | -1.2 | -1.5 | -4.8 | PrP UTR cherry=-1.1
O=C(CSc1ccc2nnc(-c3ccccc3)n2n1)NCc1ccco1 | 1.6 | · | -2.8 | -3.3 | -0.9 | -2.8
COCCn1c(C)cc(C(=O)COC(=O)c2ccccc2Br)c1C | 20.5 | 0.1 | 72.6* | -3.8 | 1.4 | 14.1 | PrP UTR cherry=71.3*
COc1cccc(CNC(=O)COC(=O)c2cc([N+](=O)[O-])ccc2N2CCCC2)c1 | 17.8 | -0.5 | 83.7* | -4.5 | -3.1 | 8.0 | PrP UTR cherry=1.3
COc1cccc2c1C(CO)N1C(C#N)C3CC(C(=O)O)C(C1C2)N3C (stereo unspecified) | 1.8 | 1.1 | 69.3* | -0.8 | -1.0 | · | PrP UTR cherry=75.0*
CCN1C(=O)[C@H]2[C@@H](c3ccc(C)cc3)N3C(=O)N(c4cccc(C)c4)C(=O)[C@@]3(Cc3ccccc3)[C@H]2C1=O | -2.0 | 0.8 | -35.3 | -1.4 | 0.0 | ·
CC(=O)O[C@H]1C(=O)[C@@]2(C)[C@H]([C@H](OC(=O)c3ccccc3)[C@]3(O)C[C@H](OC(=O)[C@H](O)C(NC(=O)c4ccccc4)c4ccccc4)C(C)=C1C3(C)C)[C@]1(OC(C)=O)CO[C@@H]1C[C@@H]2O (stereo partly specified) | -1.4 | -0.2 | 70.0* | -3.5 | 0.4 | · | PrP UTR cherry=88.5*
Cc1cc(C(=O)COC(=O)c2ccccc2O)c(C)n1CC1CCCO1 (stereo unspecified) | 5.8 | 2.8 | 88.9* | -1.4 | -0.9 | 2.5 | PrP UTR cherry=90.0*
Cc1cn([C@H]2C[C@H](O)[C@@H](CCC(=O)NCCc3c[nH]c4ccccc34)O2)c(=O)[nH]c1=O | -10.8 | -0.2 | 58.5* | -1.1 | -2.4 | 0.6 | PrP UTR cherry=-54.2
SMILES | SSB-PriA inh | TcdB GH inh | PrP 5UTR inh | FadD28 FP inh | BioA inh | Mtb hypoxia rep | others
COc1cc(OC)cc(-c2cc3nc(C)c(CCC(=O)O)c(C)n3n2)c1 | -9.5 | 0.8 | 54.3* | -7.0 | 0.3 | 7.4 | PrP UTR cherry=57.0*
Cc1cc(C)c2c(N)c(C(=O)Nc3ncc(C)s3)sc2n1 | -3.0 | · | 89.2* | -0.6 | 6.8 | 6.8 | PrP UTR cherry=83.6*
CC(C)(C)C(=O)Nc1cccc(-c2nnc(-c3cccc(NC(=O)C(C)(C)C)c3)o2)c1 | -9.7 | · | 59.3* | 0.4 | -3.7 | -2.0 | PrP UTR cherry=-44.4
Cc1ccc(NC(=S)N(CCN2CCOCC2)Cc2cc3cc4c(cc3[nH]c2=O)OCCO4)cc1 | 4.7 | 1.8 | -7.2 | -5.8 | 1.4 | -1.8
CCCCN=C(C)C1=C(O)CSC1=O | 0.6 | · | 77.7* | -0.7 | -1.3 | · | PrP UTR cherry=-1.2
CCOc1ccc(NC(=O)CSc2nccn2C)cc1 | 4.7 | · | -60.3 | 0.7 | -2.4 | 18.8
CCc1ccc2oc(-c3ccc(OC)cc3)cc(=Nc3cccc(C(=O)O)c3)c2c1 | -6.4 | -0.6 | -76.4 | -6.2 | 3.7 | 2.2
CCOc1ccc(N(CC(=O)N2CCc3ccccc32)S(=O)(=O)c2c(C)noc2C)cc1 | -8.1 | 0.4 | 79.1* | -2.2 | -0.3 | · | PrP UTR cherry=9.0
CCOCCOC(=O)c1[nH]c2c(c1C)C(=O)CC(c1cccs1)C2 (stereo unspecified) | -7.9 | -0.6 | 65.5* | -1.3 | -1.5 | 13.0 | PrP UTR cherry=87.1*
CC(=O)OCC(=O)[C@@]1(O)CC[C@H]2[C@@H]3CCC4=CC(=O)CC[C@]4(C)[C@H]3[C@@H](O)C[C@@]21C | -6.5 | -3.9 | 65.4*! | -1.9 | -0.2 | · | PrP UTR cherry=-13.3
O=C1c2ccccc2-c2onc3c(N4CCOCC4)cc(N4CCOCC4)c1c23 | 38.0 | · | · | · | · | ·
FC(F)(F)c1cc(Cl)c2nc(-c3ccc(Cl)cc3)c(Cc3ccsc3)n2c1 | · | 0.7 | · | · | · | ·
Nc1ccc2oc(-c3cccc4ccccc34)nc2c1 | -47.1 | · | 51.5* | 0.5 | 0.4 | 12.0 | PrP UTR cherry=64.8*
CCn1c(C)cc(C(=O)CN2C(=O)c3ccccc3S2(=O)=O)c1C | -8.3 | -0.1 | 67.4* | -2.0 | 5.6 | 2.6 | PrP UTR cherry=68.7*
Nc1[nH]c(C(=O)c2ccccc2)c(-c2ccccc2C(F)(F)F)c1C(=O)c1cccs1 | · | 2.6 | · | · | · | ·
C/C(=N\NC(=S)NC1CCCCC1)c1ccc(Cl)c(Cl)c1 | · | 0.3 | 6.3 | -0.7 | · | ·
O=C(CSc1ncc(-c2ccccc2)n1-c1ccccc1)NCc1ccco1 | 52.2* | 0.7 | -39.8 | -5.4 | -1.2 | 11.1
CC(C)(C)c1ccc(C(=O)N2CCCCCC2=O)cc1 | 2.6 | · | 58.9* | -0.5 | -0.6 | · | PrP UTR cherry=?
CN(CC(=O)Nc1cccc(F)c1)CC(=O)N(C)CC(=O)Nc1ccccc1Br | -0.4 | -1.0 | 90.9* | -3.6 | 6.1 | -1.0 | PrP UTR cherry=-29.6
CCOC(=O)N1CCN(S(=O)(=O)c2ccc3oc(=O)ccc3c2)CC1 | 2.0 | · | · | · | · | ·
Cc1cc(C(=O)CN2C(=O)c3ccccc3S2(=O)=O)c(C)n1C(C)C | 8.3 | 2.5 | 60.3* | -3.2 | -1.6 | 2.2 | PrP UTR cherry=64.2*
CCC(=O)Nc1cccc(NC(=O)c2ccc(Br)cc2)c1 | -0.3 | -1.5 | -17.1 | -1.9 | · | ·
O=S(=O)(O)c1cccc2cccc(Nc3ccccc3)c12 | -4.6 | -1.0 | -15.0 | 80.9* | 6.1 | 11.3
CCCCOc1ccc(C(=O)Nc2ccc3c(c2)CC(=O)N3C)cc1 | 14.0 | · | · | · | · | ·
COc1ccc(-c2csc(N(CCCN(C)C)C(=O)c3ccc(C(C)(C)C)cc3)n2)cc1 | 29.6 | 0.4 | -6.0 | -1.6 | -1.4 | 1.7
